# Inconclusive results are not listed. The source made the active and inactive calls. Rule for the calls: active = hit-call score of the fitted dose curve at least 0.9, where 1 is the maximum; inconclusive = response in the unintended direction; inactive = score below 0.9.
# Tested on: not listed separately
# Assay: TOX21_p53_BLA_p4_viability: Viability Assessment in the Tox21 HCT-116 p53 Agonism Beta-lactamase Assay, Phase 4 (AID 2283597);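 note: hits lower the luminescence signal meaning cytotoxicity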
# Procedure, shortened: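 Readout: ATP luminescence (CellTiter-Glo), measured 30 min after reagent addition at RT. The reagent followed a 2 h CCF4-AM incubation, and the cells had been exposed to compound for 16 h at 37C.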
SMILES,outcome,AC50
CO[Si](CCCNc1ccccc1)(OC)OC,inactive,
CCCCCCCC[P+](CCCCCCCC)(CCCCCCCC)CCCCCCCC,,21.6 µM (active)
Nc1cnn([C@@H]2O[C@H](CO)[C@@H](O)[C@H]2O)c(=O)n1,inactive,
O=C(O)c1cc(-c2ccccc2)nc2ccccc12,inactive,
CC(=O)OC(OC(C)=O)c1ccc([N+](=O)[O-])o1,,74.8 µM (active)
O=[N+]([O-])c1ccc(O)c2ncccc12,,23 µM (active)
COC(=O)C1=C(C)NC(C)=C(C(=O)OCCCN2CCC(c3ccccc3)(c3ccccc3)CC2)C1c1cccc([N+](=O)[O-])c1 (stereo unspecified),,28.8 µM (active)
CCCOc1ccccc1-c1nc2n[nH]nc2c(=O)[nH]1,inactive,
Cn1c(O)c(N=NC(N)=S)c2ccccc21,inactive,
CCC(=O)O[C@]1(C(=O)SCF)[C@H](C)C[C@H]2[C@@H]3C[C@H](F)C4=CC(=O)C=C[C@]4(C)[C@@]3(F)[C@@H](O)C[C@@]21C,inactive,
C[C@@H](NCCCc1cccc(C(F)(F)F)c1)c1cccc2ccccc12,,15.2 µM (active)
OCCN1CCN(CCCN2c3ccccc3Sc3ccc(Cl)cc32)CC1,,15.8 µM (active)
CCCCCCCCCCCCCC[N+](C)(C)Cc1ccccc1,,27.9 µM (active)
CN1C(=O)OC(C)(C)C1=O,inactive,
Cc1ccc(-n2nc(C(C)(C)C)cc2NC(=O)Nc2ccc(OCCN3CCOCC3)c3ccccc23)cc1,inactive,
CN(Cc1cc(Br)cc(Br)c1N)C1CCCCC1,inactive,
COc1c(Br)cc(Br)c(C)c1Br,inactive,
Nc1nc(Cl)nc2c1ncn2[C@@H]1O[C@H](CO)[C@@H](O)[C@@H]1F,inactive,
NC(=O)C(=O)NN=Cc1ccc([N+](=O)[O-])o1,,42.3 µM (active)
CCCCN(CCCC)c1ccc(C(=O)c2ccccc2C(=O)O)c(O)c1,,21.2 µM (active)
Nc1[nH]c(=O)ncc1F,inactive,
Clc1ccc(COC(Cn2ccnc2)c2ccc(Cl)cc2Cl)c(Cl)c1 (stereo unspecified),inactive,

# Target: Cellular tumor antigen p53 (Homo sapiens) (UniProt P04637)
# Assay: TOX21_p53_BLA_p5_ratio: Tox21 HCT-116 p53 Agonism Beta-lactamase Assay, Ratio, Phase 5 (AID 2283599)
# Procedure, shortened: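 HCT-116 cells carrying a p53-inducible beta-lactamase reporter were seeded at 4000 cells/well and dosed after 5 h with compound in DMSO (217-fold dilution). After 16 h at 37C, CCF4-AM substrate was added for 2 h, and the 460/530 nm emission ratio was scored as gain-of-signal versus DMSO.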
# Cellular tumor antigen p53 (Homo sapiens), sequence (P04637 whole entry, looked up): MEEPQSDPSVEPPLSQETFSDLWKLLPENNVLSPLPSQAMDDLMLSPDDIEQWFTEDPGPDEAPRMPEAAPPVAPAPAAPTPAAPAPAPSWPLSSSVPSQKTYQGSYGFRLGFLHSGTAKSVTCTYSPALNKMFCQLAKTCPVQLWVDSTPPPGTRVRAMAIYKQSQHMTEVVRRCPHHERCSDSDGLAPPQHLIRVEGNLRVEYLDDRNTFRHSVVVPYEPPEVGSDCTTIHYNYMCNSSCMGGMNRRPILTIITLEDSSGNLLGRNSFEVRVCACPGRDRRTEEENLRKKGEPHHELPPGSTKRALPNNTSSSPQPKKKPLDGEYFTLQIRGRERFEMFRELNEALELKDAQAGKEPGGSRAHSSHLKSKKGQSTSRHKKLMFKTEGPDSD
SMILES,outcome,AC50
CSc1nc2cc(Oc3cccc(Cl)c3Cl)c(Cl)cc2[nH]1,inactive,
Cc1c(C)n(CCN(C)C)c2ccc(C(=O)OCCN(C)C)cc12,inactive,
C/C(=C(\CCOC(=O)c1ccccc1)SS/C(CCOC(=O)c1ccccc1)=C(/C)N(C=O)Cc1cnc(C)nc1N)N(C=O)Cc1cnc(C)nc1N,inactive,
Cc1cc(N)c2ccccc2[n+]1CCCCCCCCCC[n+]1c(C)cc(N)c2ccccc21,inactive,
NC(=O)NS(=O)(=O)c1ccc(N)cc1,inactive,
C=C1CC[C@H](O)C/C1=C/C=C1\CCC[C@]2(C)[C@@H]([C@H](C)CCCC(C)(C)O)CC[C@@H]12,,23.2 µM (active)
O=C1NCN(c2ccccc2)C12CCN(CCCC(c1ccc(F)cc1)c1ccc(F)cc1)CC2,,45 µM (active)
CCC(C)(C)c1ccc(CC(C)CN2C[C@@H](C)O[C@@H](C)C2)cc1 (stereo partly specified),inactive,
C=C(Nc1ccc(OCC)cc1)Nc1ccc(OCC)cc1,inactive,
Cc1ccc(O)c(O)c1,,66 µM (active)
COc1cc2c(cc1OC)C(=O)C(CC1CCN(Cc3ccccc3)CC1)C2 (stereo unspecified),inactive,
CC(C)(C)NCC(O)CSc1nc(-c2ccc(C(N)=O)s2)cs1 (stereo unspecified),inactive,
Oc1ccc(Cl)c2cccnc12,inactive,
Cc1cc2nc(N)sc2cc1C,inactive,
CCOc1ccc2nc3cc(N)ccc3c(N)c2c1,,43.5 µM (active)
Cc1cc2c(C(C)C)c(O)c(O)c(C=O)c2c(O)c1-c1c(C)cc2c(C(C)C)c(O)c(O)c(C=O)c2c1O,,35 µM (active)
CC[C@@H](CO)NCCN[C@@H](CC)CO,inactive,
CO[Si](CCCNc1ccccc1)(OC)OC,inactive,
CCCCCCCC[P+](CCCCCCCC)(CCCCCCCC)CCCCCCCC,,13.2 µM (active)
Nc1cnn([C@@H]2O[C@H](CO)[C@@H](O)[C@H]2O)c(=O)n1,,6.26 µM (active)

SMILES,outcome,AC50
O=C(O)c1cc(-c2ccccc2)nc2ccccc12,inactive,
CC(=O)OC(OC(C)=O)c1ccc([N+](=O)[O-])o1,inactive,
O=[N+]([O-])c1ccc(O)c2ncccc12,inactive,
COC(=O)C1=C(C)NC(C)=C(C(=O)OCCCN2CCC(c3ccccc3)(c3ccccc3)CC2)C1c1cccc([N+](=O)[O-])c1 (stereo unspecified),,43.6 µM (active)
CCCOc1ccccc1-c1nc2n[nH]nc2c(=O)[nH]1,inactive,
Cn1c(O)c(N=NC(N)=S)c2ccccc21,inactive,
CCC(=O)O[C@]1(C(=O)SCF)[C@H](C)C[C@H]2[C@@H]3C[C@H](F)C4=CC(=O)C=C[C@]4(C)[C@@]3(F)[C@@H](O)C[C@@]21C,inactive,
C[C@@H](NCCCc1cccc(C(F)(F)F)c1)c1cccc2ccccc12,inactive,
OCCN1CCN(CCCN2c3ccccc3Sc3ccc(Cl)cc32)CC1,inactive,
CCCCCCCCCCCCCC[N+](C)(C)Cc1ccccc1,,40.8 µM (active)
CN1C(=O)OC(C)(C)C1=O,inactive,
Cc1ccc(-n2nc(C(C)(C)C)cc2NC(=O)Nc2ccc(OCCN3CCOCC3)c3ccccc23)cc1,inactive,
CN(Cc1cc(Br)cc(Br)c1N)C1CCCCC1,inactive,
COc1c(Br)cc(Br)c(C)c1Br,inactive,
Nc1nc(Cl)nc2c1ncn2[C@@H]1O[C@H](CO)[C@@H](O)[C@@H]1F,,0.112 µM (active)
NC(=O)C(=O)NN=Cc1ccc([N+](=O)[O-])o1,,37.1 µM (active)
CCCCN(CCCC)c1ccc(C(=O)c2ccccc2C(=O)O)c(O)c1,,52.2 µM (active)
Nc1[nH]c(=O)ncc1F,inactive,
Clc1ccc(COC(Cn2ccnc2)c2ccc(Cl)cc2Cl)c(Cl)c1 (stereo unspecified),inactive,

# — PubChem BioAssay (EPA / NIEHS)
